# Among all 1,100 compounds or so, about 340 (31%) were called active. Another 40% or so got no clear call; they are omitted. The list is a sample of the results. Unmarked numbers belong to inactive results. The call rests on the fitted dose curve; in most records, active means well fitted inhibition curve with a large enough effect; inconclusive means small, poorly fitted or top-dose-only effect; inactive means flat fitted curve, though single readings scatter.
# Molecular target: Phosphatidylinositol 5-phosphate 4-kinase type-2 alpha (Homo sapiens) (UniProt P48426)
# Sequence (P48426 whole entry, looked up): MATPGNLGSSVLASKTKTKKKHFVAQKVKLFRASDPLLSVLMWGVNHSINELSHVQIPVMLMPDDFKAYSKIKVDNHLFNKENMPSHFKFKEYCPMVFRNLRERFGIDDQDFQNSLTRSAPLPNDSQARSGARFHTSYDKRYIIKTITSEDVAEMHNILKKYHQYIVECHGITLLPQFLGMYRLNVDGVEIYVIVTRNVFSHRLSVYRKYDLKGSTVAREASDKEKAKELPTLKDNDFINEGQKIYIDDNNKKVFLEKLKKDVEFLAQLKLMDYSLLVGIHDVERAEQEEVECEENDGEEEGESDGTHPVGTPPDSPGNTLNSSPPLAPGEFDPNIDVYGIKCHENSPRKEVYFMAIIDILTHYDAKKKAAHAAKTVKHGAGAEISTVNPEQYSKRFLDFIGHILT
# Test: qHTS for Inhibitors of PI5P4K: Confirmation in Primary Assay; further: nearly all actives have a fitted effect of over 65% in size
# Conditions: PI5P4Kalpha enzyme, ADP-Glo luminescence, 60 min; series mostly up to 76.9 µM; activity change, negative = inhibition: at the top concentration
# Excerpt: In addition to finding PI5P, we discovered the type II phosphatidylinositol 5-phosphate 4-kinase (PI5P4K) family (alpha, beta, gamma isoforms) that catalyze the conversion of PI5P to PI(4,5)P2. Alternatively, PI(4,5)P2 can also be synthesized through phosphatidylinositol-4-phosphate (PI4P) by the type I phosphatidylinositol 4-phosphate 5-kinases (PI4P5K). These PI5P4K enzymes therefore represent one way by which cells can regulate endogenous PI5P levels and play important roles in insulin signaling and in stress responses. […] A qHTS PI5P4K-alpha ADP-Glo assay was developed to identify specific modulators of human PI5P4K, phosphatidylinositol-5-phosphate 4-kinase (Type II PIPK). This assay was screened against the MLSMR containing ~400,000 small molecules (PubChem AID 652105). To confirm that the hits were not interacting with the detection enzyme system, a 1536-well counterscreen against the ADP-Glo kit (Promega) was utilized, as described in Davis et al., 2013 [1]. Davis et al., PLoS One. 2013;8(1):e54127. NIH Chemical Genomics Center [NCGC] NIH Molecular Libraries Probe Centers Network [MLPCN] MLPCN Grant: MH096575 Assay Submitter (PI): Atsuo Sasaki, Beth Israel Deaconess Medical Center
# 2 microL of PI5P4Kalpha/substrate buffer (columns 1-2, 5-48) are dispensed into Greiner white solid bottom 1536-well assay plates; column 3 receives only PI5P4Kalpha buffer as 0x substrate controls; column 4 receives only substrate buffer as 0x PI5P4Kalpha controls. Final assay buffer consists of 0.038 M HEPES pH 7.4, 0.28 mM EGTA, 0.1% CHAPS, and 5% DMSO (final concentration). Compounds are then transferred via Kalypsys pin tool equipped with 1536-pin array (10 nL slotted pins, V&P Scientific, San Diego, CA). Following addition of compound, 1 microL of ATP (5 microM final concentration, all columns) is added to initiate the reaction. ATP is diluted in an assay buffer consisting of 0.02 M HEPES pH 7.4, 60 mM MgCl2, 15 microM ATP, and 0.1% CHAPS. The plates are then incubated at room temperature for 60 minutes. ADP-Glo reagent 1 is added (2 microL) and plates incubated for 45 minutes, before ADP-Glo reagent 2 (4 microL) is added and plates incubated for 30 minutes. They are then transferred to a ViewLux high-throughput CCD imager (PerkinElmer) wherein single end-point measurements of luminescence are acquired using a clear filter.
# On the % scale 0 is the no-effect control and ±100 the full control effect; potency means the concentration at half of the fitted maximal effect.
Structure (SMILES),Potency,"activity change, negative = inhibition [%]"
CCC(=O)Oc1ccc(C(=O)Nc2cccc(C(=O)c3ccccc3)c2)cc1,8.91 µM (active),–
COC(=O)C1=C(c2ccc(F)cc2F)C[C@@H]2CC[C@H]1N2C(=O)NC1Cc2ccccc2C1,–,-0.214
COc1ccc(C(=O)C2CCCN(Cc3ccon3)C2)c(OC)c1 (stereo not given),–,-2.13
N#CC1c2ccccc2-n2nncc2CN1Cc1cc(Cl)cc(Cl)c1 (stereo not given),–,-12.5
CC(C)NCC(O)c1ccc(C2CCCC2)cc1 (stereo not given),–,-0.799
